Data published in PubChem BioAssay (EPA / NIEHS).
Where “and” joins values, the source holds several entries; their conditions need not be identical. Equal values may be shown once. Records with an inconclusive call do not appear. The source holds several records for some structures; these can differ, active in one and inactive in another. Calls of active or inactive are those of the source. Rule for the calls, unless noted: active = hit-call score of the fitted dose curve at least 0.9, where 1 is the maximum; inactive = score below 0.9.

Tests used:
[1] = CCTE_Shafer_MEA_dev_per_network_spike_spike_number_mean: CCTE's Neural Network Formation Assay for Mean Number of Spikes in a Network Spike, Shafer Lab (AID 2284053);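 for AC50: fitted as decrease in spikes per network spike relative to DMSO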
In short: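 Continuous twelve-day exposure of developing rat cortical networks grown over 16 microelectrodes per well; spontaneous firing is captured at four time points, and the per-network-spike spike number is integrated over development by trapezoidal AUC.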

[2] = CCTE_Shafer_MEA_dev_per_network_spike_spike_percent: CCTE's Neural Network Formation Assay for Percent of Spikes in a Network Spike, Shafer Lab (AID 2284054)
In short: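 Metric: fraction of spikes falling in a 0.05 s window at network-spike peaks. Recordings were made on days 5, 7, 9 and 12 and collapsed by trapezoidal AUC. Cultures were rat cortical neurons on MEA plates, dosed continuously from plating, re-dosed at media changes.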

DIO3 (gene 1735) = test: CCTE_GLTED_hDIO3: CCTE's human Deiodinase 3 (DIO3) Inhibition Assay, Great Lakes Toxicology and Ecology Division (GLTED) Lab (AID 2284055; active = hit-call score of the fitted dose curve at least 0.9, where 1 is the maximum;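 note: potency is for inhibition seen as loss of released iodide signal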)
In short: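 Steps: incubate adenovirus-produced hDIO3 with chemical for 3 hours; detect freed iodide via cerium-arsenic Sandell-Kolthoff colorimetry; compare with DMSO baseline.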

[3] = CCTE_Shafer_MEA_dev_AB: CCTE's Alamar Blue Assay for Cytotoxicity in the Neural Network Formation Assay, Shafer Lab (AID 2284083; active = hit-call score of the fitted dose curve at least 0.9, where 1 is the maximum;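 note: twelve days of exposure from plating with re-dosing on DIV 5 and 9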)
In short: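 Fluorescent resazurin reduction serves as the viability read-out, with DMSO as negative control and baseline. Cells were primary rat cortical neurons grown on MEA plates and dosed from day 0 to day 12, treatment renewed on DIV 5 and 9.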

[4] = CCTE_Shafer_MEA_dev_mutual_information_norm: CCTE's Neural Network Formation Assay for Mutual Information Normalization, Shafer Lab (AID 2284091);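 for AC50: mutual information between electrodes summarised as area under curve across four recording days; potency is for a decrease in mutual information relative to DMSO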
In short: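 Shared information across electrodes, tracked on days 5, 7, 9 and 12 of network development and collapsed as trapezoidal area under the curve. Rat cortical cultures were treated continuously from plating, with treatment renewed at feeds on DIV 5 and 9; DMSO baseline, negative-direction fit.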

[5] = CCTE_Shafer_MEA_dev_correlation_coefficient_mean: CCTE's Neural Network Formation Assay for Mean Correlation Coefficient, Shafer Lab (AID 2284093);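 for AC50: well mean pairwise spike train correlation integrated as AUC over recording days 5 to 12; potency fitted for loss of correlation relative to DMSO vehicle wells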
In short: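 Read-out: well-mean correlation coefficient of spike trains between electrode pairs, collapsed over four recording days as trapezoidal area-under-the-curve. Developing rat cortical neuron networks grown on MEAs received test chemical continuously from plating.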

[6] = UKN2_HCS_IMR90_neural_migration: University of Konstanz (UKN) Leist Lab Neural Crest Cell Migration Assay in human induced IMR90 Pluripotent Stem Cells (UKN2) (AID 2284204); conditions: actives raise or lower the signal
In short: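 High-content imaging of calcein-AM and Hoechst stained cells quantifies migration into a stopper-defined gap after 24 h compound exposure. Neural crest cells from IMR90 iPSC migrated 24 h in EGF/FGF N2-S medium before dosing; DMSO baseline.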

[7] = IUF_NPC1b_proliferation_BrdU_72hr: Leibniz Research Institute for Environmental Medicine (IUF) 72-hour Neural Progenitor Cell Bromodeoxyuridine (BrdU) Proliferation Assay (NPC1b) (AID 2284207)
In short: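 Human fetal cortex-derived (GW 16-19) neural progenitor spheres, 0.25-0.35 mm, one per well in EGF/FGF proliferation medium, exposed to compound for 72 h at 37C, pH 7.2-7.6. BrdU incorporation over the final 16 h read by luminescence ELISA, relative to DMSO.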

[8] = IUF_NPC1a_proliferation_area_72hr: Leibniz Research Institute for Environmental Medicine (IUF) 72-hour Neural Progenitor Cell Proliferation Area Assay (NPC1a) (AID 2284208)
In short: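 Proliferation is scored as sphere area gain in primary human fetal neural progenitors treated for 72 h in EGF/FGF-containing medium. Viability, LDH and BrdU readouts come from the same wells.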

[9] = IUF_NPC1_viability_72hr: Viability Assessment at 72 hours in the Leibniz Research Institute for Environmental Medicine (IUF) Neural Progenitor Cell Proliferation Assay (NPC1) (AID 2284209)
In short: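 Three-day continuous exposure of human neural progenitor spheres under EGF/FGF-driven proliferation; cell viability scored by alamar blue signal versus DMSO.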

[10] = CCTE_Mundy_HCI_Cortical_Synap_Neur_Matur_BPCount: CCTE's Synaptogenesis and Neurite Maturation Assay in rat cortical cells for Branch Point Count, Mundy Lab (AID 2284211)
In short: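 In this multiplexed morphology assay, cortical cells from rat receive chemicals at DIV 7 and are fixed at DIV 12, then immunostained and imaged; branch points are counted, with DMSO as baseline.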

[11] = CCTE_Mundy_HCI_Cortical_NOG_NeuriteCount: CCTE's Neurite Outgrowth Assay in rat cortical cells for Neurite Count, Mundy Lab (AID 2284212);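 note: cells fixed about two days after chemical exposure began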
In short: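 Rat cortical primary cells; compound added 2 h post-plating, 1/10 dilution of working solution. Anti-betaIII-tubulin/AF488 ICC; ArrayScan neurite count vs DMSO.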

[12] = CCTE_Mundy_HCI_Cortical_NOG_NeuriteLength: CCTE's Neurite Outgrowth Assay in rat cortical cells for Neurite Length, Mundy Lab (AID 2284213);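 for AC50: neurites imaged about 48 to 50 h after chemical exposure began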
In short: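 First, rat primary cortical cells were plated and, 2 h later, given test chemical as a 1/10 dilution. Finally, βIII-tubulin immunostaining enabled automated imaging of neurite length.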

[13] = CCTE_Mundy_HCI_Cortical_Synap_Neur_Matur_NeuriteSpotCountPerNeuron: CCTE's Synaptogenesis and Neurite Maturation Assay in rat cortical cells for Neurite Spot Count per Neuron Count, Mundy Lab (AID 2284215)
In short: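 Synapse density is scored as synaptophysin spots along neurites per neuron in fixed rat cortical neurons, measured at DIV 12 after chemical dosing at DIV 7. DMSO is the negative control and activity baseline.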

[14] = CCTE_Shafer_MEA_acute_LDH: CCTE's Lactate Dehydrogenase Assay for Cytotoxicity in the Neural Acute Assay, Shafer Lab (AID 2284086; active = hit-call score of the fitted dose curve at least 0.9, where 1 is the maximum;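 note: active means LDH release rises above DMSO vehicle level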)
In short: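 Cytotoxicity readout: spectrophotometric LDH activity in supernatant of rat primary cortical neurons, post-plating day 13 or 15, sampled after 40 min compound exposure; signal gain relative to DMSO baseline.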

[15] = UKN5_HCS_SBAD2_cell_viability: Viability Assessment in the University of Konstanz (UKN) Leist Lab Neurite Outgrowth Assay in human iPSC-derived immature Dorsal Root Ganglia Neurons (UKN5) (AID 2284056)
In short: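 iPSC-derived immature peripheral neurons (SBAD2) seeded on Matrigel with CHIR99021, SU5402 and DAPT, dosed 1 h later for 24 h. Viability from Hoechst H-33342 and calcein-AM live staining, high-content imaging; bidirectional fit versus DMSO.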

[16] = CCTE_Shafer_MEA_acute_AB: CCTE's Alamar Blue Assay for Cytotoxicity in the Neural Acute Assay, Shafer Lab (AID 2284069; active = hit-call score of the fitted dose curve at least 0.9, where 1 is the maximum;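 note: active compounds lower the viability signal compared with DMSO wells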)
In short: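 Metabolic activity in chemically exposed rat cortical neurons (MEA cultures, day 13/15 post-plating) measured via CellTiter Blue resazurin reduction, 544/590 nm fluorescence; fitted relative to DMSO, with signal loss indicating reduced viability.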

[17] = UKN5_HCS_SBAD2_neurite_outgrowth: University of Konstanz (UKN) Leist Lab Neurite Outgrowth Assay in human iPSC-derived immature Dorsal Root Ganglia Neurons (UKN5) (AID 2284070); conditions: actives raise or lower the signal
In short: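 Neurite outgrowth is quantified as calcein-AM-labelled neurite area in human iPSC-derived peripheral neurons treated for 24 h, starting 1 h after plating in medium with CHIR99021 (1.5 uM), SU5402 (5 uM) and DAPT (5 uM).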

[18] = UKN4_HCS_LUHMES_neurite_outgrowth: University of Konstanz (UKN) Leist Lab Neurite Outgrowth Assay in human LUHMES cells (UKN4) (AID 2284206); conditions: actives raise or lower the signal
In short: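 Neurite area in dopaminergic-model LUHMES neurons is measured by high-content imaging of calcein-AM after 24 h treatment starting shortly after day-2 replating; Hoechst staining tracks viability.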

[19] = TAMU_PeakParms_SingleDonor1434_Chronotropy: Texas A&M University (TAMU) 1.5-hr Human Induced Pluripotent Stem Cell (iPSC)-derived Cardiomyocytes Calcium (Ca+2) Flux Assay for Cardiotoxicity: Chronotropy (changes in peak frequency) (AID 2284217); conditions: actives raise or lower the signal
In short: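 Beat frequency of single-donor iPSC cardiomyocytes was recorded through a calcium-sensitive dye 1.5 hours after exposure to four concentrations up to 100 uM. An EC05 point of departure was derived.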

Measured: AC50

CS(=O)(=O)c1ccc(C(=O)C2C(=O)CCCC2=O)c([N+](=O)[O-])c1
active: DIO3 (gene 1735) 46.3 µM
not listed: [14] | [15] | [16] | [17] | [18] | [19]
inactive: all other assays above

Cc1c(COC(=O)[C@@H]2[C@H](/C=C(\Cl)C(F)(F)F)C2(C)C)cccc1-c1ccccc1
inactive: [14] | [6] | [8] | [9]
active: [1] 665 nM and 864 nM | [2] 440 nM and 649 nM | [3] 14.6 µM and 14.9 µM | [4] 142 nM and 269 nM | [5] 395 nM and 497 nM | [7] 0.97 µM | [10] 2.71 µM | [11] 27.8 µM | [12] 26.9 µM | [13] 3.15 µM

CCNC(=O)NC(=O)C(C#N)=NOC
not listed: DIO3 (gene 1735) | [6] | [14] | [15] | [16] | [17] | [18] | [19]
inactive: all other assays above

COP(=S)(OC)SCn1nnc2ccccc2c1=O
active: [1] 24.9 µM | [2] 4.18 µM | [15] 47.2 µM | [17] 35.1 µM | [3] 26.2 µM | [4] 4.99 nM | [5] 15 µM | [6] 19.6 µM | [18] 15.4 µM
not listed: DIO3 (gene 1735) | [19]
inactive: all other assays above

CC(C)(C)C(=O)C(Oc1ccc(Cl)cc1)n1cncn1 (stereo not drawn)
inactive: [4] | [6] | [8] | [9] | [11] | [12]
active: [1] 35.5 µM | [2] 45.9 µM | [3] 38.6 µM | [5] 41.6 µM | [7] 0.513 µM | [10] 9.82 µM | [13] 7.48 µM

C=C(C)CN(CC)c1c([N+](=O)[O-])cc(C(F)(F)F)cc1[N+](=O)[O-]
active: [1] 14.1 µM | [2] 23.2 µM | [3] 15.6 µM | [4] 12800 nM | [5] 14 µM | [7] 92.8 µM | [10] 6.23 µM | [11] 65.1 µM | [12] 32.4 µM | [13] 6.14 µM
inactive: [16] | [6] | [8] | [9]

CO/N=C(/C1=NOCCO1)c1ccccc1Oc1ncnc(Oc2ccccc2Cl)c1F
active: [1] 854 nM and 756 nM | [2] 1.52 µM and 801 nM | DIO3 (gene 1735) 15.9 µM | [3] 1.47 µM and 2.27 µM | [4] 401 nM and 924 nM | [5] 844 nM and 1.02 µM | [7] 0.142 µM | [10] 7.61 µM | [11] 3.51 µM | [12] 2.74 µM | [13] 2.16 µM
inactive: [16] | [6] | [8] | [9]

CCCN(CC)CC1COC2(CCC(C(C)(C)C)CC2)O1 (stereo not drawn)
active: [1] 0.272 µM | [2] 0.266 µM | [3] 0.246 µM | [4] 119 nM | [5] 0.281 µM

O=C1C2CC=CCC2C(=O)N1SC(Cl)(Cl)Cl (stereo not drawn)
active: [1] 9.85 µM | [2] 15.6 µM | [3] 16.1 µM and 14.7 µM | [5] 9.85 µM
inactive: [1] | [2] | [4] | [19]

CCCC(=NOCC)C1=C(O)CC(CC(C)SCC)CC1=O (stereo not drawn)
inactive: [14]

CC(C)N1C(=O)c2ccccc2NS1(=O)=O
inactive: [14]

CC(C)C1(C)N=C(c2ncccc2C(=O)O)NC1=O (stereo not drawn)
inactive: [16] | [14]

CC1(C)CCC(=Cc2ccc(Cl)cc2)C1(O)Cn1cncn1 (stereo not drawn)
inactive: [16] | [14]

Clc1nc(Cl)nc(Nc2ccccc2Cl)n1
inactive: [16] | [14]

CS(=O)(=O)c1cc(C(F)(F)F)ccc1C(=O)c1cnoc1C1CC1
not listed: DIO3 (gene 1735) | [3] | [14] | [15] | [16] | [17] | [18] | [19]
inactive: all other assays above

Cn1c(-c2ccccc2)cc(-c2ccccc2)[n+]1C
inactive: [16] | [14]

CCOc1cc(C(C)(C)C)ccc1C1COC(c2c(F)cccc2F)=N1 (stereo not drawn)
inactive: [14]

CCOc1nc(F)cc2nc(S(=O)(=O)Nc3c(Cl)cccc3Cl)nn12
inactive: [16]

CCCCC(O)(Cn1cncn1)c1ccc(Cl)cc1Cl (stereo not drawn)
inactive: [14]

Cc1nc(N(C)C)nc(OC(=O)N(C)C)c1C
active: DIO3 (gene 1735) 10 µM
inactive: [14]

Nc1c(Cl)c(F)nc(OCC(=O)O)c1Cl
inactive: [16] | [14]

CCCCOCN(C(=O)CCl)c1c(CC)cccc1CC
active: DIO3 (gene 1735) 37.6 µM

COCC(=O)N(c1c(C)cccc1C)C(C)C(=O)OC (stereo not drawn)
inactive: [14]

N#Cc1c[nH]cc1-c1cccc2c1OC(F)(F)O2
inactive: [14]

CCCCC(C#N)(Cn1cncn1)c1ccc(Cl)cc1 (stereo not drawn)
inactive: [19]

OC(c1ccc(Cl)cc1)(c1ccc(Cl)cc1)C(Cl)(Cl)Cl
active: DIO3 (gene 1735) 15.8 µM
inactive: [16] | [14]

COP(=O)(OC)O/C(C)=C/C(=O)N(C)C
inactive: [1] | [2] | [3] | [4] | [5] | [10] | [11] | [12] | [13]
